An excerpt weighted towards active compounds, which were near 4.7% of everything screened.
D1 PAM: human D1 dopamine receptor positive modulation. P21728. HEK293 TREx D1 cells, calcium flux, dopamine EC20 potentiation. potentiation, % at 10 µM. 0.036% of 360,000 active. AID 504651; in the data active means potentiation above about 30%; further: 0% is about no effect
TRHR enhancer: TRH receptor (human) allosteric enhancement | P34981 | TRHR cells, fluo-8 calcium fluorescence, EC20 TRH enhancement | enhancement, % at 2 µM | 0.66% of 360,000 active; in the data active means enhancement above about 30%; further: 0% is about no effect
Target sequence (P34981 whole entry, looked up): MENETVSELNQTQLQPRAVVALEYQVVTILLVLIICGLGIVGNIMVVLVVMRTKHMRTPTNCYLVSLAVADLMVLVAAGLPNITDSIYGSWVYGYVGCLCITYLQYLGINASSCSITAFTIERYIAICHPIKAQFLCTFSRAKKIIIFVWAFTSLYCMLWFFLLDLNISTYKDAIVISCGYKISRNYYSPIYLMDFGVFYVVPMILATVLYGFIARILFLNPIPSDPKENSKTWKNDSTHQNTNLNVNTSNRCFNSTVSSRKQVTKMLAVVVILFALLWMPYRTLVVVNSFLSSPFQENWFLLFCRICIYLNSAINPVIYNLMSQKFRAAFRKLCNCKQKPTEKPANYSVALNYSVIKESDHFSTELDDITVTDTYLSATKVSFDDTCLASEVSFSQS
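TRHR-expressing cells loaded with fluo-8 calcium dye were read kinetically (ex 480/em 530) during compound addition, then stimulated with an EC20 of TRH (10 nM final). Enhancement of the Gq-mediated intracellular calcium response was scored.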
D1 agonist: activates the human D1 dopamine receptor. P21728. HEK293 T-REx D1 cells, calcium flux, agonist mode. activation, % at 2 µM. 1% of 360,000 active; further: 0% is about no effect
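Agonism was scored from calcium flux recorded over 180 s (1 read/s) after pintool compound addition, following a 10-cycle baseline. Cells were inducible force-coupled HEK293 TREx D1, plated overnight at 30 C and loaded with no-wash calcium dye.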
TRHR ag: TRH receptor (human) agonism. 0.18% of 360,000 active. TRHR cells, calcium flux fluo-8, FDSS agonist mode. P34981. activation, % at 2 µM; further: 0% is about no effect
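Fluo-8-loaded TRHR cells; 10 s baseline, compound added, kinetic Ca2+ fluorescence read 1/s, agonist mode.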
D1 antagonist: human D1 dopamine receptor antagonism. P21728. HEK293 TREx D1 cells, calcium flux, dopamine EC80; stronger effect = lower value. activity change, negative = inhibition, % at 10 µM. 3.2% of 360,000 active. AID 504652; in the data active means activity change below about -30%; further: on the % scale 0 is the no-effect control and ±100 the full control effect
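Tetracycline-induced HEK293 T-REx cells with force-coupled D1 receptor were loaded with a no-wash calcium dye. Compound was added after a 10 s baseline and read kinetically for 180 s; EC80 dopamine was then added and calcium flux followed another 180 s.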
Numbers without * were called inactive. Unless noted, no stated cut-off is given here; in the data, active means activation above about 30%; inactive means the rest.

COc1ccc(-c2nnc(-c3cccnc3)o2)cc1OC was read as D1 PAM -7, TRHR enhancer 0, D1 agonist 3, TRHR ag 0 and D1 antagonist 7.
`COc1cccc2sc(Nc3nnc(-c4ccccc4Cl)o3)nc12` gave D1 PAM 3, TRHR enhancer -1, D1 agonist 43*, TRHR ag 11 and D1 antagonist -8.
CCCC(=O)OC1CC(C)N(C(=O)c2ccccc2)c2ccc(C)cc21 (stereo not given) was read as D1 PAM -24, TRHR enhancer -2, D1 agonist 32*, TRHR ag 0 and D1 antagonist -8.
For CC(C)c1ccccc1OCCCCCNCCO the results were D1 PAM -8, TRHR enhancer -5, D1 agonist 93*, TRHR ag -2 and D1 antagonist -8.
For COc1ccc(C(=O)N2CCN(c3ccccc3OC)CC2)cc1 the results were D1 PAM -10, TRHR enhancer -2, D1 agonist 4, TRHR ag 2 and D1 antagonist -8.
`CCCN(CCC)CCNC(=O)C1CCN(c2nc3ccc(CC)cc3s2)CC1` gave D1 PAM 6, TRHR enhancer -5, D1 agonist 90*, TRHR ag 2 and D1 antagonist -30*.
For COc1ccc(S(=O)(=O)N(CC(=O)Nc2ccc(F)c(Cl)c2)c2ccc(C)cc2)cc1OC the results were D1 PAM -3, TRHR enhancer 5, D1 agonist 5, TRHR ag 0 and D1 antagonist -14.
Screening COC(=O)c1ccc(C(=O)OC)c(NC(=O)CN(C)Cc2ccccc2)c1 returned D1 PAM -1, TRHR enhancer 31*, D1 agonist 10, TRHR ag 1 and D1 antagonist -9.
`CN(C)c1ccc(CNS(=O)(=O)c2ccc3[nH]c4c(c3c2)CCCCC4)cc1` gave D1 PAM -1, TRHR enhancer -3, D1 agonist 4, TRHR ag -1 and D1 antagonist -3.
`Cc1ccc(NC(=S)NC(=O)Cc2ccccc2)c(O)c1` gave D1 PAM 0, TRHR enhancer 1, D1 agonist 33*, TRHR ag 2 and D1 antagonist -10.
For O=C(CNC(=O)c1ccccc1)NCC(=O)OCC(=O)c1ccc(F)cc1 the results were D1 PAM 6, TRHR enhancer 5, D1 agonist 2, TRHR ag 0 and D1 antagonist 3.
For CCS(=O)(=O)c1ccc(-c2csc(-c3ccc(Cl)cc3)n2)c(Cl)c1Cl the results were D1 PAM -5, TRHR enhancer 17, D1 agonist 2, TRHR ag 1 and D1 antagonist -33*.
For c1ccc(COc2ccc(OCCN3CCCC3)cc2)cc1 the results were D1 PAM -7, TRHR enhancer -2, D1 agonist 48*, TRHR ag 2 and D1 antagonist 1.
CCCCn1c(=N)n(CC(=O)C(C)(C)C)c2ccccc21 was read as D1 PAM -4, TRHR enhancer 10, D1 agonist 3, TRHR ag 0 and D1 antagonist 35.
CC(C)NC(=O)NC(=O)CSc1ncccn1 was read as D1 PAM -1, TRHR enhancer -2, D1 agonist -1, TRHR ag 0 and D1 antagonist 7.
`CN1C(=O)C2(c3ccccc31)c1c(oc3ccccc3c1=O)C(=O)N2CCCO` (stereo not given) gave D1 PAM -6, TRHR enhancer 0, D1 agonist 3, TRHR ag 0 and D1 antagonist -31*.
`Cc1cccc(C(=O)N2CCC(Cc3ccccc3)CC2)c1[N+](=O)[O-]` gave D1 PAM -6, TRHR enhancer 9, D1 agonist 1, TRHR ag 0 and D1 antagonist -36*.
`CC(NC(=O)CN1C(=O)NC2(CCCC2)C1=O)c1ccc2ccccc2c1` (stereo not given) gave D1 PAM -11, TRHR enhancer 11, D1 agonist -1, TRHR ag 0 and D1 antagonist 20.
CCOC(=O)CSc1nc2cc3c(cc2c(=O)n1CCCC(=O)NCc1ccc2c(c1)OCO2)OCO3 was read as D1 PAM -4, TRHR enhancer -3, D1 agonist 3, TRHR ag -1 and D1 antagonist -20.

Source: PubChem
